The record followed here is ChEMBL document CHEMBL4513135, “CO-ADD screening of IQOG CSIS (Spain) compounds”.

Results with a measured potency or affinity are listed apart.

Assay [1] concerns Klebsiella pneumoniae. The settings on record: Concentration 32 ug.mL-1; ASSAY_TEST Inhibition of Bacterial Growth; detection method Absorption (OD600); MEDIA CAMHB; plate type 384well; NBS; CORNING #3640; time 18 hr.
Assay [2] concerns Candida albicans. The note with it: 32 ug/mL.
The subject of assay [3] is Cryptococcus neoformans. The settings on record: Concentration 32 ug.mL-1; ASSAY_TEST Inhibition of Fungal Growth; detection method Resazurin; Absorption (OD600-OD570); plate type 384well; NBS; CORNING #3640.

For `CC(C)(C)OC(=O)N[C@H]1CC[C@H](O)CC1`, the results for the Inhibition in assay [1], in assay [2] and in assay [3] were 7.91%, 0.02% and -36.58%, respectively.
The like results for `CCOC(=O)c1cc2cc(OCc3ccccc3)ccc2[nH]1` were, in that order, 6.66%, 1.86% and -3.27%.
The like results for `COc1cc(Br)c(C=O)cc1OC` were, in that order, 3.95%, 3.94% and -3.9%.
For `COC(=O)C(=Cc1ccc(OC)cc1)NC(C)=O`, in that order: 12.98%, -0.11% and -2.55%.
On to `CCOC(=O)c1cc2cc(OC)ccc2n1C`, for which the Inhibition was -11.12% in assay [1], 0.11% in assay [2] and -3.08% in assay [3].
The like results for `CCOC(=O)C1=C(C)OC(N)=C(C#N)C1c1ccccc1OC` (centres undefined) were, in that order, 15.52%, 23.3% and -0.68%.
For `Cl.NC1(C(=O)O)CC1c1ccccc1` (centres undefined), in that order: 9.92%, 1.66% and -5.74%.
The like results for `COc1cccc(C=C2N=C(c3ccccc3)OC2=O)c1OC(C)=O` were, in that order, 0.25%, -1.1% and -5.03%.
As for `C#CCN1CCc2nc3nc(NC4CCN(Cc5ccccc5)CC4)c(C#N)cc3c(N)c2C1`, the Inhibition is 10.49% in assay [1], 5.66% in assay [2] and -17.48% in assay [3].
The like results for `CN(N=O)C(=O)NC1(C(=O)O)CC1c1ccccc1` (centres undefined) were, in that order, 23.72%, 1.7% and -0.92%.
With `C#CCNc1nc(OC)c(C#N)c(-c2ccccc2)c1C#N`, the Inhibition in assay [1] was 13.71%; in assay [2], 1.22%; in assay [3], -26.89%.
As to `O=C(NNCCc1ccccc1)c1cc2ccccc2[nH]1`, the Inhibition in assay [1] was 0.93%; in assay [2] it was -1.59%; in assay [3], -3.77%.
For `N#CCC(=C(C#N)C#N)c1ccccc1`, in that order: 11.23%, 5.35% and -3.99%.
